# How the values were obtained:
# Test in all cases: SPOT peptide array binding signal intensity (averaged, normalized) (arbitrary units (background-subtracted, floor 0; scale differs between SH3 domains)); higher = stronger binding of the SH3 domain to the peptide
# [1] = biological target: AgAbp1
# Method in brief: (§1)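 The binding signal is the normalized, background-subtracted spot intensity averaged over replicates; its arbitrary units differ between domains. It was obtained by incubating 10 μg/ml GST-fused SH3 domains from four yeast species overnight at 4°C in TBS-based blocking buffer on cellulose membranes with synthetic 15-mer peptides, cysteines replaced by serines, then detecting with anti-GST antibody, HRP anti-mouse secondary and luminol.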
# [2] = biological target: AgBbc1
# Method in brief: as §1
# [3] = biological target: AgBem1-D1
# Method in brief: as §1
# [4] = biological target: AgBzz1-D1
# Method in brief: as §1
# [5] = biological target: AgBzz1-D2
# Method in brief: as §1
# [6] = biological target: AgCyk3
# Method in brief: as §1
# [7] = biological target: AgFus1
# Method in brief: as §1
# [8] = biological target: AgHof1
# Method in brief: as §1
# [9] = biological target: AgHse1
# Method in brief: as §1
# [10] = biological target: AgLsb1
# Method in brief: as §1
# [11] = biological target: AgLsb4
# Method in brief: as §1
# [12] = biological target: AgMyo5
# Method in brief: as §1
# [13] = biological target: AgNbp2
# Method in brief: as §1
# [14] = biological target: AgRvs167
# Method in brief: as §1
# [15] = biological target: AgSho1
# Method in brief: as §1
# [16] = biological target: AgSla1-D1-D2
# Method in brief: as §1
# [17] = biological target: AgSla1-D3
# Method in brief: as §1
# [18] = biological target: CaAbp1-D1
# Method in brief: as §1
# [19] = biological target: CaAbp1-D2
# Method in brief: as §1
# [20] = biological target: CaBbc1
# Method in brief: as §1
# [21] = biological target: CaBem1-D1
# Method in brief: as §1
# [22] = biological target: CaBzz1-D1
# Method in brief: as §1
# [23] = biological target: CaBzz1-D2
# Method in brief: as §1
# [24] = biological target: CaCyk3
# Method in brief: as §1
# [25] = biological target: CaFus1
# Method in brief: as §1
# [26] = biological target: CaHof1
# Method in brief: as §1
# [27] = biological target: CaHse1
# Method in brief: as §1
# [28] = biological target: CaLsb1
# Method in brief: as §1
# [29] = biological target: CaLsb4
# Method in brief: as §1
# [30] = biological target: CaMyo5
# Method in brief: as §1
# [31] = biological target: CaNbp2
# Method in brief: as §1
# [32] = biological target: CaRvs167
# Method in brief: as §1
# [33] = biological target: CaRvs167-3
# Method in brief: as §1
# [34] = biological target: CaSho1
# Method in brief: as §1
# [35] = biological target: CaSla1-D1-D2
# Method in brief: as §1
# [36] = biological target: CaSla1-D3
# Method in brief: as §1
# [37] = biological target: ScAbp1
# Method in brief: as §1
# [38] = biological target: ScBbc1
# Method in brief: as §1
# [39] = biological target: ScBem1-D1
# Method in brief: as §1
# [40] = biological target: ScBzz1-D1
# Method in brief: as §1
# [41] = biological target: ScBzz1-D2
# Method in brief: as §1
# [42] = biological target: ScCyk3
# Method in brief: as §1
# [43] = biological target: ScFus1
# Method in brief: as §1
# [44] = biological target: ScHof1
# Method in brief: as §1
# [45] = biological target: ScHse1
# Method in brief: as §1
# [46] = biological target: ScLsb1
# Method in brief: as §1
# [47] = biological target: ScLsb2
# Method in brief: as §1
# [48] = biological target: ScLsb3
# Method in brief: as §1
# [49] = biological target: ScLsb4
# Method in brief: as §1
# [50] = biological target: ScMyo3
# Method in brief: as §1
# [51] = biological target: ScMyo5
# Method in brief: as §1
# [52] = biological target: ScNbp2
# Method in brief: as §1
# [53] = biological target: ScPex13
# Method in brief: as §1
# [54] = biological target: ScRvs167
# Method in brief: as §1
# [55] = biological target: ScSho1
# Method in brief: as §1
# [56] = biological target: ScSla1-D1-D2
# Method in brief: as §1
# [57] = biological target: ScSla1-D3
# Method in brief: as §1
# [58] = biological target: SpAbp1-D1
# Method in brief: as §1
# [59] = biological target: SpBbc1
# Method in brief: as §1
# [60] = biological target: SpBzz1-D1
# Method in brief: as §1
# [61] = biological target: SpBzz1-D2
# Method in brief: as §1
# [62] = biological target: SpCyk3
# Method in brief: as §1
# [63] = biological target: SpHof1
# Method in brief: as §1
# [64] = biological target: SpHof1-2
# Method in brief: as §1
# [65] = biological target: SpHof1-3
# Method in brief: as §1
# [66] = biological target: SpHse1
# Method in brief: as §1
# [67] = biological target: SpLsb1
# Method in brief: as §1
# [68] = biological target: SpLsb4
# Method in brief: as §1
# [69] = biological target: SpMyo1
# Method in brief: as §1
# [70] = biological target: SpNbp2
# Method in brief: as §1
# [71] = biological target: SpPex13
# Method in brief: as §1
# [72] = biological target: SpRvs167
# Method in brief: as §1
# [73] = biological target: SpSla1-D1-D2
# Method in brief: as §1
# [74] = biological target: SpSla1-D3
# Method in brief: as §1
binder,measurement,setting,value
AAHKTKPSIPPKKVE,SPOT peptide array binding signal intensity,[1],1520
same,SPOT peptide array binding signal intensity,[2],≤ 0
same,SPOT peptide array binding signal intensity,[3],≤ 0
same,SPOT peptide array binding signal intensity,[4],57.5
same,SPOT peptide array binding signal intensity,[5],5.5
same,SPOT peptide array binding signal intensity,[6],≤ 0
same,SPOT peptide array binding signal intensity,[7],≤ 0
same,SPOT peptide array binding signal intensity,[8],20
same,SPOT peptide array binding signal intensity,[9],≤ 0
same,SPOT peptide array binding signal intensity,[10],≤ 0
same,SPOT peptide array binding signal intensity,[11],≤ 0
same,SPOT peptide array binding signal intensity,[12],3.75
same,SPOT peptide array binding signal intensity,[13],≤ 0
same,SPOT peptide array binding signal intensity,[14],1
same,SPOT peptide array binding signal intensity,[15],8
same,SPOT peptide array binding signal intensity,[16],≤ 0
same,SPOT peptide array binding signal intensity,[17],3.25
same,SPOT peptide array binding signal intensity,[18],2440
same,SPOT peptide array binding signal intensity,[19],6290
same,SPOT peptide array binding signal intensity,[20],42
same,SPOT peptide array binding signal intensity,[21],≤ 0
same,SPOT peptide array binding signal intensity,[22],257
same,SPOT peptide array binding signal intensity,[23],243
same,SPOT peptide array binding signal intensity,[24],≤ 0
same,SPOT peptide array binding signal intensity,[25],≤ 0
same,SPOT peptide array binding signal intensity,[26],1.5
same,SPOT peptide array binding signal intensity,[27],13.2
same,SPOT peptide array binding signal intensity,[28],≤ 0
same,SPOT peptide array binding signal intensity,[29],≤ 0
same,SPOT peptide array binding signal intensity,[30],1
same,SPOT peptide array binding signal intensity,[31],≤ 0
same,SPOT peptide array binding signal intensity,[32],1.67
same,SPOT peptide array binding signal intensity,[33],≤ 0
same,SPOT peptide array binding signal intensity,[34],≤ 0
same,SPOT peptide array binding signal intensity,[35],282
same,SPOT peptide array binding signal intensity,[36],3.25
same,SPOT peptide array binding signal intensity,[37],907
same,SPOT peptide array binding signal intensity,[38],≤ 0
same,SPOT peptide array binding signal intensity,[39],≤ 0
same,SPOT peptide array binding signal intensity,[40],3.5
same,SPOT peptide array binding signal intensity,[41],1.5
same,SPOT peptide array binding signal intensity,[42],≤ 0
same,SPOT peptide array binding signal intensity,[43],≤ 0
same,SPOT peptide array binding signal intensity,[44],0.5
same,SPOT peptide array binding signal intensity,[45],≤ 0
same,SPOT peptide array binding signal intensity,[46],0.25
same,SPOT peptide array binding signal intensity,[47],0.5
same,SPOT peptide array binding signal intensity,[48],144
same,SPOT peptide array binding signal intensity,[49],13.5
same,SPOT peptide array binding signal intensity,[50],8.5
same,SPOT peptide array binding signal intensity,[51],2
same,SPOT peptide array binding signal intensity,[52],≤ 0
same,SPOT peptide array binding signal intensity,[53],7
same,SPOT peptide array binding signal intensity,[54],3.17
same,SPOT peptide array binding signal intensity,[55],6
same,SPOT peptide array binding signal intensity,[56],≤ 0
same,SPOT peptide array binding signal intensity,[57],2.5
same,SPOT peptide array binding signal intensity,[58],282
same,SPOT peptide array binding signal intensity,[59],≤ 0
same,SPOT peptide array binding signal intensity,[60],311
same,SPOT peptide array binding signal intensity,[61],≤ 0
same,SPOT peptide array binding signal intensity,[62],≤ 0
same,SPOT peptide array binding signal intensity,[63],0.25
same,SPOT peptide array binding signal intensity,[64],6
same,SPOT peptide array binding signal intensity,[65],3
same,SPOT peptide array binding signal intensity,[66],32.8
same,SPOT peptide array binding signal intensity,[67],11.5
same,SPOT peptide array binding signal intensity,[68],4
same,SPOT peptide array binding signal intensity,[69],≤ 0
same,SPOT peptide array binding signal intensity,[70],12.5
same,SPOT peptide array binding signal intensity,[71],1
same,SPOT peptide array binding signal intensity,[72],9.5
same,SPOT peptide array binding signal intensity,[73],4
same,SPOT peptide array binding signal intensity,[74],2.5
LPPPPPPPPPPPLPQ,SPOT peptide array binding signal intensity,[1],11
same,SPOT peptide array binding signal intensity,[2],1.25
same,SPOT peptide array binding signal intensity,[3],≤ 0
same,SPOT peptide array binding signal intensity,[4],42.5
same,SPOT peptide array binding signal intensity,[5],1
same,SPOT peptide array binding signal intensity,[6],1
same,SPOT peptide array binding signal intensity,[7],3
same,SPOT peptide array binding signal intensity,[8],128
same,SPOT peptide array binding signal intensity,[9],21
same,SPOT peptide array binding signal intensity,[10],1.5
same,SPOT peptide array binding signal intensity,[11],≤ 0
same,SPOT peptide array binding signal intensity,[12],640
same,SPOT peptide array binding signal intensity,[13],28.5
same,SPOT peptide array binding signal intensity,[14],≤ 0
same,SPOT peptide array binding signal intensity,[15],≤ 0
same,SPOT peptide array binding signal intensity,[16],4.5
same,SPOT peptide array binding signal intensity,[17],≤ 0
same,SPOT peptide array binding signal intensity,[18],9
same,SPOT peptide array binding signal intensity,[19],≤ 0
same,SPOT peptide array binding signal intensity,[20],≤ 0
same,SPOT peptide array binding signal intensity,[21],3
same,SPOT peptide array binding signal intensity,[22],1990
same,SPOT peptide array binding signal intensity,[23],495
same,SPOT peptide array binding signal intensity,[24],≤ 0
same,SPOT peptide array binding signal intensity,[25],≤ 0
same,SPOT peptide array binding signal intensity,[26],≤ 0
same,SPOT peptide array binding signal intensity,[27],5.75
same,SPOT peptide array binding signal intensity,[28],≤ 0
same,SPOT peptide array binding signal intensity,[29],≤ 0
same,SPOT peptide array binding signal intensity,[30],182
LPMNIQPDLPPRKIM,SPOT peptide array binding signal intensity,[61],5.5
same,SPOT peptide array binding signal intensity,[62],9.5
same,SPOT peptide array binding signal intensity,[63],21.5
same,SPOT peptide array binding signal intensity,[64],18.2
same,SPOT peptide array binding signal intensity,[65],11
same,SPOT peptide array binding signal intensity,[66],174
same,SPOT peptide array binding signal intensity,[67],160
same,SPOT peptide array binding signal intensity,[68],4630
same,SPOT peptide array binding signal intensity,[69],75
same,SPOT peptide array binding signal intensity,[70],59
same,SPOT peptide array binding signal intensity,[71],42.5
same,SPOT peptide array binding signal intensity,[72],2340
same,SPOT peptide array binding signal intensity,[73],2.5
same,SPOT peptide array binding signal intensity,[74],148

# — the supplement of paper PMC4466140
